From PubChem BioAssay AID1159580 (chemical genetic matrix, 2015)
Out of some 5,500 compounds screened, about 2,000 (36%) were called active. Not shown: some 18% with an inconclusive outcome. Rule as the data show it: active = normalized growth mostly below about 0.91 (no sharp cut-off); inconclusive = no clear call, values can overlap the other calls; inactive = mostly above about 0.92. The list shows a part of the results.

Assay: chemical genetic growth profiling, strain panel (AID 1159580);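 also: tested at 20 µM; growth read once vehicle control cultures reached saturation at 30 °C; 1 = growth at the plate median or of vehicle wells; lower values mean less growth of the strain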
Settings: growth OD

Measured: normalized growth

COc1ccc2c3c1O[C@H]1C[C@@H](O)C=C[C@@]31CCN(C)C2
inactive: S. cerevisiae deletion strains, locus YJR075W, strain HOC1, hits give low values 0.947 | S. cerevisiae deletion strains, locus YKL009W, strain mrt4, hits give low values 1.02 | S. cerevisiae deletion strains, locus YKL068W, hits give low values 1.02 | S. cerevisiae deletion strains, locus YKL085W, strain MDH1 (second series), hits give low values 1 | S. cerevisiae deletion strains, locus YKL085W, strain MDH1, hits give low values 1 | S. cerevisiae deletion strains, locus YKL160W, strain elf1, hits give low values 0.996 | S. cerevisiae deletion strains, locus YKL190W, strain CNB1, hits give low values 1.01 | S. cerevisiae deletion strains, locus YKR001C, strain vps1, hits give low values 1.03 | S. cerevisiae deletion strains, locus YKR026C, strain gcn3, hits give low values 0.974 | S. cerevisiae deletion strains, locus YKR091W, strain srl3, hits give low values 0.99 | S. cerevisiae deletion strains, locus YLL001W, strain dnm1, hits give low values 0.996 | S. cerevisiae deletion strains, locus YLL026W, hits give low values 0.995 | S. cerevisiae deletion strains, locus YLL041C, strain sdh2, hits give low values 0.999 | S. cerevisiae deletion strains, locus YLR027C, strain aat2, hits give low values 0.989 | S. cerevisiae deletion strains, locus YLR039C, strain RIC1, hits give low values 1.06 | S. cerevisiae deletion strains, locus YLR058C, strain SHM2, hits give low values 1.01 | S. cerevisiae deletion strains, locus YLR102C, strain apc9, hits give low values 1.02 | S. cerevisiae deletion strains, locus YLR113W, strain HOG1, hits give low values 1.01 | S. cerevisiae deletion strains, locus YLR221C, strain rsa3, hits give low values 1.02 | S. cerevisiae deletion strains, locus YLR258W, strain gsy2, hits give low values 1 | S. cerevisiae deletion strains, locus YLR262C, strain YPT6 (second series), hits give low values 0.984 | S. cerevisiae deletion strains, locus YLR262C, strain YPT6, hits give low values 1.02 | S. cerevisiae deletion strains, locus YLR268W, strain sec22, hits give low values 0.993 | S. cerevisiae deletion strains, locus YLR320W, strain mms22, hits give low values 1.01 | S. cerevisiae deletion strains, locus YLR330W, strain CHS5, hits give low values 1.01 | S. cerevisiae deletion strains, locus YLR342W, strain FKS1 (second series), hits give low values 1.08 | S. cerevisiae deletion strains, locus YLR342W, strain FKS1, hits give low values 1.01 | S. cerevisiae deletion strains, locus YLR357W, strain rsc2, hits give low values 0.962 | S. cerevisiae deletion strains, locus YLR370C, strain arc18, hits give low values 1 | S. cerevisiae deletion strains, locus YLR371W, strain rom2, hits give low values 1.02 | S. cerevisiae deletion strains, locus YLR384C, strain iki3, hits give low values 1.01 | S. cerevisiae deletion strains, locus YLR418C, strain cdc73, hits give low values 0.991 | S. cerevisiae deletion strains, locus YML016C, strain PPZ1, hits give low values 1 | S. cerevisiae deletion strains, locus YML032C, strain rad52, hits give low values 1.04 | S. cerevisiae deletion strains, locus YML120C, strain ndi1, hits give low values 0.979 | S. cerevisiae deletion strains, locus YML124C, strain tub3, hits give low values 1.01 | S. cerevisiae deletion strains, locus YMR058W, strain fet3, hits give low values 0.989 | S. cerevisiae deletion strains, locus YMR078C, strain ctf18, hits give low values 1.03 | S. cerevisiae deletion strains, locus YMR125W, strain sto1, hits give low values 0.965 | S. cerevisiae deletion strains, locus YMR129W, hits give low values 1.01 | S. cerevisiae deletion strains, locus YMR205C, strain PFK2, hits give low values 0.992 | S. cerevisiae deletion strains, locus YMR223W, strain ubp8, hits give low values 1.04 | S. cerevisiae deletion strains, locus YMR231W, strain pep5, hits give low values 1 | S. cerevisiae deletion strains, locus YMR263W, strain SAP30, hits give low values 0.991 | S. cerevisiae deletion strains, locus YMR307W, strain GAS1, hits give low values 1.06 | S. cerevisiae deletion strains, locus YNL067W, strain RPL9B, hits give low values 0.989 | S. cerevisiae deletion strains, locus YNL071W, strain lat1, hits give low values 1.01 | S. cerevisiae deletion strains, locus YNL128W, strain TEP1, hits give low values 0.974 | S. cerevisiae deletion strains, locus YNL153C, strain GIM3, hits give low values 0.982 | S. cerevisiae deletion strains, locus YNL183C, strain NPR1, hits give low values 0.948 | S. cerevisiae deletion strains, locus YNL209W, strain ssb2, hits give low values 1 | S. cerevisiae deletion strains, locus YNL233W, strain BNI4, hits give low values 0.995 | S. cerevisiae deletion strains, locus YNL248C, strain rpa49, hits give low values 0.996 | S. cerevisiae deletion strains, locus YNL250W, strain rad50, hits give low values 1.01 | S. cerevisiae deletion strains, locus YNL271C, strain bni1, hits give low values 1.02 | S. cerevisiae deletion strains, locus YNL298W, strain CLA4, hits give low values 1.03 | S. cerevisiae deletion strains, locus YNL307C, strain MCK1, hits give low values 1.05 | S. cerevisiae deletion strains, locus YNL322C, strain KRE1 (second series), hits give low values 1 | S. cerevisiae deletion strains, locus YNL322C, strain KRE1, hits give low values 1.01 | S. cerevisiae deletion strains, locus YNR049C, strain mso1, hits give low values 1.01 | S. cerevisiae deletion strains, locus YNR052C, strain pop2, hits give low values 1.02 | S. cerevisiae deletion strains, locus YOL006C, strain TOP1, hits give low values 1.03 | S. cerevisiae deletion strains, locus YOL012C, strain htz1 0.856 | S. cerevisiae deletion strains, locus YOL147C, strain pex11, hits give low values 1.01 | S. cerevisiae deletion strains, locus YOR001W, strain rrp6, hits give low values 0.996 | S. cerevisiae deletion strains, locus YOR061W, strain CKA2, hits give low values 1.01 | S. cerevisiae deletion strains, locus YOR069W, strain VPS5, hits give low values 1.01 | S. cerevisiae deletion strains, locus YOR070C, strain gyp1, hits give low values 1.01 | S. cerevisiae deletion strains, locus YOR080W, strain dia2, hits give low values 0.994 | S. cerevisiae deletion strains, locus YOR083W, strain WHI5, hits give low values 0.988 | S. cerevisiae deletion strains, locus YOR106W, strain vam3, hits give low values 1 | S. cerevisiae deletion strains, locus YOR136W, strain idh2, hits give low values 1.02 | S. cerevisiae deletion strains, locus YOR144C, strain elg1, hits give low values 1.01 | S. cerevisiae deletion strains, locus YOR184W, strain ser1, hits give low values 1.06 | S. cerevisiae deletion strains, locus YOR231W, strain MKK1, hits give low values 0.987 | S. cerevisiae deletion strains, locus YOR265W, strain rbl2, hits give low values 1 | S. cerevisiae deletion strains, locus YOR270C, strain vph1, hits give low values 0.965 | S. cerevisiae deletion strains, locus YOR290C, strain snf2, hits give low values 1.01 | S. cerevisiae deletion strains, locus YOR316C, strain cot1, hits give low values 1.02 | S. cerevisiae deletion strains, locus YPL051W, strain arl3, hits give low values 0.988 | S. cerevisiae deletion strains, locus YPL055C, strain LGE1, hits give low values 0.935 | S. cerevisiae deletion strains, locus YPL078C, strain atp4, hits give low values 1 | S. cerevisiae deletion strains, locus YPL106C, strain sse1, hits give low values 1.01 | S. cerevisiae deletion strains, locus YPL240C, strain hsp82, hits give low values 1.03 | S. cerevisiae deletion strains, locus YPL241C, strain CIN2, hits give low values 1.01 | S. cerevisiae deletion strains, locus YPL256C, strain CLN2, hits give low values 1.01 | S. cerevisiae deletion strains, locus YPR119W, strain clb2, hits give low values 1 | S. cerevisiae deletion strains, locus YPR141C, strain kar3, hits give low values 1.01 | S. cerevisiae deletion strains, locus YPR163C, strain tif3, hits give low values 1.01 | S. cerevisiae deletion strains, locus YPR167C, strain met16, hits give low values 1.01 | S. cerevisiae deletion strains, strain wtn01, hits give low values 1 | S. cerevisiae strains, strain wild type, hits give low values 1.02
